Results reported in PMC7862700, “An all-to-all approach to the identification of sequence-specific readers for epigenetic DNA modifications on cytosine”.

Assays:
Test in all cases: DAPPL (digital affinity profiling via proximity ligation, sequencing); 10 mM Tris-HCl pH 7.5, 50 mM NaCl, 1 mM DTT, 4% glycerol, room temperature, 30 min; GST-TFs on glutathione beads, 16-mer random dsDNA library, 0.1% formaldehyde crosslink after washing; high values mean tight binding
FEV = target: T1, FEV (Homo sapiens, UniProt Q99581 1-238); conditions: protein: recombinant; tags: N-terminal GST; dsDNA, one strand shown
T1 sequence: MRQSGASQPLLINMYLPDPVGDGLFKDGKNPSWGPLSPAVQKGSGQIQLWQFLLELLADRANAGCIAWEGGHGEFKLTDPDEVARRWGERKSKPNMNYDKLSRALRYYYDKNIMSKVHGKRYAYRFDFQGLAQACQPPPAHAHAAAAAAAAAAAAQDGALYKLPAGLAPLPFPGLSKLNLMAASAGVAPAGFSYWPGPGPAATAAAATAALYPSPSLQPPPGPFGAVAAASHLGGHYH
Procedure, shortened: (§1)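 Sequencing on an Illumina NextSeq500 followed washing, crosslinking with 0.1% formaldehyde, proximity ligation (BsaI/T4 ligase, 1 h, 37 °C) and PCR amplification of pools that had been incubated for 30 min at room temperature with 200 nmole of a random double-stranded 16-mer DNA library in Tris/NaCl/DTT/glycerol buffer. Each pool held DNA-barcoded human transcription factors, expressed in yeast as GST fusions and captured on glutathione beads, plus a tag-only sample. Binding signal is a hexamer's read frequency for a factor divided by its frequency in the tag-only sample.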

ETV5 = ETV5 (Homo sapiens, UniProt P41161 1-510); conditions: protein: recombinant; tags: N-terminal GST; dsDNA, one strand shown
Sequence of ETV5 (P41161 whole entry): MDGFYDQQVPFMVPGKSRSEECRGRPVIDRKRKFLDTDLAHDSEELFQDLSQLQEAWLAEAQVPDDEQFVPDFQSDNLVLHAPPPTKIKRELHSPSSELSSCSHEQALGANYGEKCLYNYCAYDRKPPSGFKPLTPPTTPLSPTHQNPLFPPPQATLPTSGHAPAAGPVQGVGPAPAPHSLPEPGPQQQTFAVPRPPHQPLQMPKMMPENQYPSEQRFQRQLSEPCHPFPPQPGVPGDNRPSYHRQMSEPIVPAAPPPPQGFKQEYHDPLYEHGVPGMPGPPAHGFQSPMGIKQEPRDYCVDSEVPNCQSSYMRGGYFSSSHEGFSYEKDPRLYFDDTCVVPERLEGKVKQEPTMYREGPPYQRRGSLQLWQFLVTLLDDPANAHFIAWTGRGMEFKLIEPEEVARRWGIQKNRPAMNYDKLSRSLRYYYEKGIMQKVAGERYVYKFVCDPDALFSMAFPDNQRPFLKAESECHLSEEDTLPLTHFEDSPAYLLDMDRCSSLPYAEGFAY
Procedure, shortened: as §1

HSF1 = HSF1 (Homo sapiens, UniProt Q00613 1-529); conditions: protein: recombinant; tags: N-terminal GST; chain copies: 3; dsDNA, one strand shown
Sequence of HSF1 (Q00613 whole entry): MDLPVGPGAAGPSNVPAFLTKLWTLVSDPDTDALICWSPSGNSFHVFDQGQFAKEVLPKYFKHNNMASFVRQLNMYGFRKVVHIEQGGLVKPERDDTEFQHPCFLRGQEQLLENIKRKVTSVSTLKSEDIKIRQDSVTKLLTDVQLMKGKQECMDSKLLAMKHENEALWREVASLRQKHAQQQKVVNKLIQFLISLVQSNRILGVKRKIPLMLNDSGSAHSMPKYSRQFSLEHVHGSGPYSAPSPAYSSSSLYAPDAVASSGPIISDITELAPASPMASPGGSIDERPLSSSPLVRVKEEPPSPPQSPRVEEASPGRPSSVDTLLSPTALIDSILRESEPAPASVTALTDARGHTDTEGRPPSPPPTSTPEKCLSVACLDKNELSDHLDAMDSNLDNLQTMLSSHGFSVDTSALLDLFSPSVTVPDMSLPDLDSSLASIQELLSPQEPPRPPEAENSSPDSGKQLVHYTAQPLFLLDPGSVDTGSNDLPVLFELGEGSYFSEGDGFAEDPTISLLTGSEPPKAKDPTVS
Procedure, shortened: as §1

SPIC = target: T2, SPIC (Homo sapiens, UniProt Q8N5J4 1-248); conditions: protein: recombinant; tags: N-terminal GST; dsDNA, one strand shown
T2 sequence: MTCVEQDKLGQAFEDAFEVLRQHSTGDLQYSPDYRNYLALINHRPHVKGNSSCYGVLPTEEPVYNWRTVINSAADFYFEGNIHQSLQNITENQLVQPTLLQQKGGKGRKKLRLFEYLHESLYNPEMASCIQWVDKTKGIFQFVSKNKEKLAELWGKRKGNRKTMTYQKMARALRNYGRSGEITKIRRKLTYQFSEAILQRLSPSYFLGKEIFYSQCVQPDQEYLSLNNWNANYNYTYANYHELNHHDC
Procedure, shortened: as §1

ELF4 = ELF4 (Homo sapiens, UniProt Q99607 1-663); conditions: protein: recombinant; tags: N-terminal GST; dsDNA, one strand shown
Sequence of ELF4 (Q99607 whole entry): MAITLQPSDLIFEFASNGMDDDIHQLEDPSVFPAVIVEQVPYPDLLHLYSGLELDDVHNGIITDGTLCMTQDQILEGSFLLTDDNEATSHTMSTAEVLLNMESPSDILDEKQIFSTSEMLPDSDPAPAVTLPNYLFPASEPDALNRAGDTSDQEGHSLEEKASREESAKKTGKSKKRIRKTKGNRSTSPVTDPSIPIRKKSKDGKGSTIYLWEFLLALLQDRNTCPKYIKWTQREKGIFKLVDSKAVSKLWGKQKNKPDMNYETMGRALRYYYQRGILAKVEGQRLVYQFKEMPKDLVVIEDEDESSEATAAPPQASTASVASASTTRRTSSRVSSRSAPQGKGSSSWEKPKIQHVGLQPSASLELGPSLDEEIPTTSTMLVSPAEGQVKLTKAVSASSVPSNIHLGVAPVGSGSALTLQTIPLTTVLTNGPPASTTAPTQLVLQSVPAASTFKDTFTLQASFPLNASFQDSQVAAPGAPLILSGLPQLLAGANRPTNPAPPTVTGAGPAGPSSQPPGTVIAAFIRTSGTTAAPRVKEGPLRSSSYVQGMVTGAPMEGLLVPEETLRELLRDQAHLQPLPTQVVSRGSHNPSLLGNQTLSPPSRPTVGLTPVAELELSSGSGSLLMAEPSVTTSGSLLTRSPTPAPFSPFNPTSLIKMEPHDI
Procedure, shortened: as §1

ELK4 = target: T3, ELK4 (Homo sapiens, UniProt P28324-2 1-405); conditions: protein: recombinant; tags: N-terminal GST; dsDNA, one strand shown
T3 sequence: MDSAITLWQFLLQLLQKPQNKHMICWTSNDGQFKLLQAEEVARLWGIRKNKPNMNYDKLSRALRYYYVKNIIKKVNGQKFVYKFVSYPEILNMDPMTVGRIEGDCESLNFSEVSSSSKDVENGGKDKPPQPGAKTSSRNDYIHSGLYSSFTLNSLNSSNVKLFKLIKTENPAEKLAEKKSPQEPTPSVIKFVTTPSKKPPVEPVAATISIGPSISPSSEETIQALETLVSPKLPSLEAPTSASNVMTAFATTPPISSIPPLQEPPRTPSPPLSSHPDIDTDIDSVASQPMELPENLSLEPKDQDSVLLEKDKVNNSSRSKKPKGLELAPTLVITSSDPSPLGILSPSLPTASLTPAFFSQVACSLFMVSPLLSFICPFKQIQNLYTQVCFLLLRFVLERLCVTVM
Procedure, shortened: as §1

ETV2 = target: T4, ETV2 (Homo sapiens, UniProt O00321 1-342); conditions: protein: recombinant; tags: N-terminal GST; dsDNA, one strand shown
T4 sequence: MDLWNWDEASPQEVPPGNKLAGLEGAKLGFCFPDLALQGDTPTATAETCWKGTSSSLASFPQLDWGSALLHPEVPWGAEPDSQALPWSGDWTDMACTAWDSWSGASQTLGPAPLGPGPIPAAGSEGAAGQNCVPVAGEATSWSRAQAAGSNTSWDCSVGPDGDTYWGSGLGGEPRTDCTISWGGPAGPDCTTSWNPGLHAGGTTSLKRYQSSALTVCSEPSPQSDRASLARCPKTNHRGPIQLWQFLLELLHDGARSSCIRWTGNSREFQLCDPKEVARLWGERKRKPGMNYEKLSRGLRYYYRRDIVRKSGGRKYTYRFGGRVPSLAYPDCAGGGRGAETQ
Procedure, shortened: as §1

ELF3 = target: T5, ELF3 (Homo sapiens, UniProt P78545 1-371); conditions: protein: recombinant; tags: N-terminal GST; dsDNA, one strand shown
T5 sequence: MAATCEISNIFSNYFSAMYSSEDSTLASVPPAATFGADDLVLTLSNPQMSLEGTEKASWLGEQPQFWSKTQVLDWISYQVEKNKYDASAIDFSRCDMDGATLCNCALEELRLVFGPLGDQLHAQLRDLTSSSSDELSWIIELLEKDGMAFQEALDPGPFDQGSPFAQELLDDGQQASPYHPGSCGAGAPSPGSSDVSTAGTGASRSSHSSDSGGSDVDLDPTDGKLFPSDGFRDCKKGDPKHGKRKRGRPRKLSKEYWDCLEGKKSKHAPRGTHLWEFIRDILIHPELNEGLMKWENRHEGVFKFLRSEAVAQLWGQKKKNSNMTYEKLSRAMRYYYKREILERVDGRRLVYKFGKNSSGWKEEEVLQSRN
Procedure, shortened: as §1

CRX = CRX (Homo sapiens, UniProt O43186 1-299); conditions: protein: recombinant; tags: N-terminal GST; dsDNA, one strand shown
Sequence of CRX (O43186 whole entry): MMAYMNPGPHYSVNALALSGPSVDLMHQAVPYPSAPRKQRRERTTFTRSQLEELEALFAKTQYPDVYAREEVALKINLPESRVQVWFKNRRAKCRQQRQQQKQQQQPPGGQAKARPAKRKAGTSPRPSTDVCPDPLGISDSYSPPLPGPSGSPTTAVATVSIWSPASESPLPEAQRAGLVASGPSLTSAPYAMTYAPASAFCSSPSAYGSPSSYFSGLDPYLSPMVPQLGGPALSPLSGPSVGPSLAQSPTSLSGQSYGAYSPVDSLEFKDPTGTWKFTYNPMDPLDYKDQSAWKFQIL
Procedure, shortened: as §1

ERF = target: T6, ERF (Homo sapiens, UniProt P50548 1-548); conditions: protein: recombinant; tags: N-terminal GST; dsDNA, one strand shown
T6 sequence: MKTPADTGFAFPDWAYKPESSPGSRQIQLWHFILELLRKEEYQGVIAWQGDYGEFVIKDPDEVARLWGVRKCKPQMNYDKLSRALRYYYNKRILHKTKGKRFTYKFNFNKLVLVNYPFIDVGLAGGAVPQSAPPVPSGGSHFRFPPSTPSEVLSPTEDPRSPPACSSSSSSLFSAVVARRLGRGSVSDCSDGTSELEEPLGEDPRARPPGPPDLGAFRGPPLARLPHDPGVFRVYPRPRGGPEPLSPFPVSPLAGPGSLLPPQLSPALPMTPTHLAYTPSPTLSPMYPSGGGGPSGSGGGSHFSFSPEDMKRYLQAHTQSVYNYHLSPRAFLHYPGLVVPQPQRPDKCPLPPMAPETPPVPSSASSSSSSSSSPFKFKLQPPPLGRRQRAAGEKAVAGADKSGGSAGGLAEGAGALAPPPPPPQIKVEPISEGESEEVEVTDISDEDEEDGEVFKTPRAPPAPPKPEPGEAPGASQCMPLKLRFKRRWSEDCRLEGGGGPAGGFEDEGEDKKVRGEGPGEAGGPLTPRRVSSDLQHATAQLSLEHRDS
Procedure, shortened: as §1

ETV3L = target: T7, ETV3L (Homo sapiens, UniProt Q6ZN32 1-361); conditions: protein: recombinant; tags: N-terminal GST; dsDNA, one strand shown
T7 sequence: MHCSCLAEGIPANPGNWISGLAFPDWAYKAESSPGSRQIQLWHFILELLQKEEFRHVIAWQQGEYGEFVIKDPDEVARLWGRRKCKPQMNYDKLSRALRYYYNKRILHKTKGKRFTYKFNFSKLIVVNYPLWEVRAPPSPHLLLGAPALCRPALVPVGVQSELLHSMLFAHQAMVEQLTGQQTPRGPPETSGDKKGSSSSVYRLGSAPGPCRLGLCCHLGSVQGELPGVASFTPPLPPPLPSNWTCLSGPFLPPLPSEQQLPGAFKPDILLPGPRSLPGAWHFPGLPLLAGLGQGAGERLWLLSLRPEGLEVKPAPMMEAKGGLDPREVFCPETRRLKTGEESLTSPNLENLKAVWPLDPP
Procedure, shortened: as §1

ETS2 = target: T8, ETS2 (Homo sapiens, UniProt P15036 1-469); conditions: protein: recombinant; tags: N-terminal GST; dsDNA, one strand shown
T8 sequence: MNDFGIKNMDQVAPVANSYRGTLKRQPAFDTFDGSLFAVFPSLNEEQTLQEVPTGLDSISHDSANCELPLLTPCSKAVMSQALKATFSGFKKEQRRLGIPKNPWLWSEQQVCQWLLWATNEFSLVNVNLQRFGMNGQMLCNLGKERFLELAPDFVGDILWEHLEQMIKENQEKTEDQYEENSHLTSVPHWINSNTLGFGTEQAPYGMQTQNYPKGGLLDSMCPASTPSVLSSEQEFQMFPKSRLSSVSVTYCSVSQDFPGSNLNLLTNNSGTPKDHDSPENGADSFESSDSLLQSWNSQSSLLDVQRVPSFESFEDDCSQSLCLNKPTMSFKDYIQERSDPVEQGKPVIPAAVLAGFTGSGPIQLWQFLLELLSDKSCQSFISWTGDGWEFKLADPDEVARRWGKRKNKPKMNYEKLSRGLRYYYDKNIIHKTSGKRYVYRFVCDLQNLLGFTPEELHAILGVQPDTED
Procedure, shortened: as §1

SPDEF = target: T9, SPDEF (Homo sapiens, UniProt O95238 1-335); conditions: protein: recombinant; tags: N-terminal GST; dsDNA, one strand shown
T9 sequence: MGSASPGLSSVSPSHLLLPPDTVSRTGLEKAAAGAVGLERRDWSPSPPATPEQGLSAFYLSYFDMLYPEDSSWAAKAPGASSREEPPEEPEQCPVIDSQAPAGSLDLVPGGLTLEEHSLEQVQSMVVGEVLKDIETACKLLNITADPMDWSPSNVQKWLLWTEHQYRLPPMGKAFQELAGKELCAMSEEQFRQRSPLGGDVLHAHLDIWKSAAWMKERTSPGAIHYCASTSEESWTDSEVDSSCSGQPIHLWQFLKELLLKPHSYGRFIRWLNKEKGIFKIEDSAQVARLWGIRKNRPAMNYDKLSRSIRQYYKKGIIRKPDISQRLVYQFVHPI
Procedure, shortened: as §1

ETV7 = target: T10, ETV7 (Homo sapiens, UniProt Q9Y603 1-341); conditions: protein: recombinant; tags: N-terminal GST; dsDNA, one strand shown
T10 sequence: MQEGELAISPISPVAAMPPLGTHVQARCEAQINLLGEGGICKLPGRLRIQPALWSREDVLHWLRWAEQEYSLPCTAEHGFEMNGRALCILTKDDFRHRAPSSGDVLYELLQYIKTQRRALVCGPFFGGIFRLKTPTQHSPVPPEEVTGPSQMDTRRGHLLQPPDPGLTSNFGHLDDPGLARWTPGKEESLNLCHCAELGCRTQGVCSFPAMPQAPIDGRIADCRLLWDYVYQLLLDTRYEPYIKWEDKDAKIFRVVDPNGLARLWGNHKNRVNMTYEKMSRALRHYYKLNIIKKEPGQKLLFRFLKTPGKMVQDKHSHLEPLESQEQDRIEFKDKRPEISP
Procedure, shortened: as §1

ELF5 = target: T11, ELF5 (Homo sapiens, UniProt Q9UKW6-2 1-255); conditions: protein: recombinant; tags: N-terminal GST; dsDNA, one strand shown
T11 sequence: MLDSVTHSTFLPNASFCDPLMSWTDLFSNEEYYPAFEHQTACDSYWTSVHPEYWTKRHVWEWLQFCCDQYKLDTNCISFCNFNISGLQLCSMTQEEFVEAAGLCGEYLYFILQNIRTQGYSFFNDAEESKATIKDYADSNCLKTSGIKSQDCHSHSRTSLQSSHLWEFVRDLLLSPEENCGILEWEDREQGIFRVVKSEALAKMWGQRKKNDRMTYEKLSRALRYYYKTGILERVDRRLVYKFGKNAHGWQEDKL
Procedure, shortened: as §1

ETV3 = target: T12, ETV3 (Homo sapiens, UniProt P41162-2 1-143); conditions: protein: recombinant; tags: N-terminal GST; dsDNA, one strand shown
T12 sequence: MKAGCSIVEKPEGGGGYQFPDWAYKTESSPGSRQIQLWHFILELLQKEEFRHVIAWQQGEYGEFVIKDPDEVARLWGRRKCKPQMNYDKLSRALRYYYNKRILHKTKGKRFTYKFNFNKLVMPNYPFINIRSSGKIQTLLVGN
Procedure, shortened: as §1

ETV6 = ETV6 (Homo sapiens, UniProt P41212 1-452); conditions: protein: recombinant; tags: N-terminal GST; dsDNA, one strand shown
Sequence of ETV6 (P41212 whole entry): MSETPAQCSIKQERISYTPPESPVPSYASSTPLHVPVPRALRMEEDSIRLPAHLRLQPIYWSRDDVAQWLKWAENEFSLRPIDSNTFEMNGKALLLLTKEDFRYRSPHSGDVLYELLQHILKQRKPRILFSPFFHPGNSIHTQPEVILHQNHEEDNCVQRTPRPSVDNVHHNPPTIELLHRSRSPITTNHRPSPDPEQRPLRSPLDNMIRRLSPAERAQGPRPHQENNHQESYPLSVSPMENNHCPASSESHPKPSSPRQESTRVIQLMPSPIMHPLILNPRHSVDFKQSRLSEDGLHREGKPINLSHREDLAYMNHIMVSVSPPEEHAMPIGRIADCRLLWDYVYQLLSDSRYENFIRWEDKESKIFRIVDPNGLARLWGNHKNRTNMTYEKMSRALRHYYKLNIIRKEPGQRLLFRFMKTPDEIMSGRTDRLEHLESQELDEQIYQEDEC
Procedure, shortened: as §1

Sequence: GTTAAG
- binding signal (FEV): 1.02 fold enrichment (6-mer frequency, TF over GST control)
- binding signal (ETV5): 1.03 fold enrichment (6-mer frequency, TF over GST control)
- binding signal (HSF1): 1.3 fold enrichment (6-mer frequency, TF over GST control)
- binding signal (SPIC): 1.06 fold enrichment (6-mer frequency, TF over GST control)
- binding signal (ELF4): 1.1 fold enrichment (6-mer frequency, TF over GST control)
- binding signal (ELK4): 1.06 fold enrichment (6-mer frequency, TF over GST control)
- binding signal (ETV2): 1.1 fold enrichment (6-mer frequency, TF over GST control)
- binding signal (ELF3): 1.06 fold enrichment (6-mer frequency, TF over GST control)
- binding signal (CRX): 1.87 fold enrichment (6-mer frequency, TF over GST control)
- binding signal (ERF): 1.03 fold enrichment (6-mer frequency, TF over GST control)
- binding signal (ETV3L): 1.01 fold enrichment (6-mer frequency, TF over GST control)
- binding signal (ETS2): 1.04 fold enrichment (6-mer frequency, TF over GST control)
- binding signal (SPDEF): 1.05 fold enrichment (6-mer frequency, TF over GST control)
- binding signal (ETV7): 1.02 fold enrichment (6-mer frequency, TF over GST control)
- binding signal (ELF5): 1.07 fold enrichment (6-mer frequency, TF over GST control)
- binding signal (ETV3): 1.18 fold enrichment (6-mer frequency, TF over GST control)
- binding signal (ETV6): 1.02 fold enrichment (6-mer frequency, TF over GST control)
